Env fusion inh: blocks HIV Env-driven cell-cell fusion; HeLa-JRFL Env/CEM21 cell fusion, luciferase; inhibition, % at 12.3 µM; actives 1.1% (n = 360,000);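 active = mean replicate inhibition score of at least 50 and every replicate individually at or above 50; inconclusive = only one of the two criteria met; inactive = mean below 50 and not all replicates reaching 50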
EWS-Fli block: inhibitors of EWS/Fli oncoprotein transcriptional activity. inhibition, % at 12.6 µM. A673 NR0B1-luciferase reporter, viability-normalised. actives 0.67% (n = 350,000). AID 651661;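 active = mean inhibition of at least 50% after viability correction, with every replicate also passing that limit; inconclusive = mean reaches 50% but only one of two replicates passes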;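 also: firefly luciferase signal divided by Alamar Blue viability fluorescence both relative to DMSO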
CFTR F508del cor: CFTR F508del correction in bronchial cells; CFBE cells, YFP halide quenching; stimulated with forskolin plus potentiator P3; % fluorescence drop versus neutral controls; activity (quench increase), % at 7.58 µM; actives 0.36% (n = 350,000);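 active = mean added fluorescence quench of at least 8% versus neutral control, with both replicates also reaching 8%; inconclusive = only one of the mean or replicate conditions met; inactive = mean below 8% and not both replicates reaching 8%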;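 also: cells transiently co-express mutant CFTR-F508del with the halide-sensitive YFP; corrector assay measuring rescue of mutant channel to the surface after 24 h compound exposure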
PAX8 reporter: lowers PAX8-driven luciferase in RMG-I cells; RMG-I TPO-luciferase reporter, SteadyGlo, 24 h; inhibition, % at 12.6 µM; actives 1.2% (n = 360,000); AID 652154;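 active = mean replicate inhibition at least 60% with every replicate also reaching 60%; inconclusive = only one of the two criteria is met; inactive = mean below 60% and not all replicates reaching 60%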;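 also: luciferase light reporting Pax8 driven TPO promoter activity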
FXN GAA850 act: frataxin GAA850 promoter activation | AID 540364 | HEK293 lucGAA850 FXN promoter luciferase reporter, 24 h; percent of 10 µM SAHA response | actives 0.56% (n = 360,000) | activation, % at 6 µM;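 active = activation above the average of all compounds screened plus 3 SD, cutoff fixed separately per campaign, cut at about 7.5% in these data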
GAA30 counter: GAA30 FXN promoter activation counter-screen; shares compounds with FXN GAA850 act; HEK293 lucGAA30 FXN promoter luciferase, 24 h; DMSO = 0%, 5 µM ipriflavone = 100%; activation, % at 6 µM; actives 66% (n = 1,900); AID 588350;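 active = mean activation above the mean of solvent-only control wells plus 3 SD, cut at about 22% in these data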;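 also: counterscreen of GAA850 promoter hits where activity marks nonselective or luminescence artifacts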
GAA850 confirm: GAA850 FXN promoter activation confirmation | shares compounds with FXN GAA850 act | HEK293 lucGAA850 FXN promoter luciferase reporter, 24 h; 100% = activation by SAHA | activation, % at 6 µM | actives 86% (n = 1,900) | AID 588351;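 active = mean activation above a set limit taken from the primary screen, cut at about 8% in these data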
A number is an active result; 0 = inactive; ? = inconclusive; - = not tested or not shown; ! = repeats disagree. Sampled rows, rich in hits. Any-hit rate of the full collection: about 2.5%.

SMILES	Env fusion inh	EWS-Fli block	CFTR F508del cor	PAX8 reporter	FXN GAA850 act	GAA30 counter	GAA850 confirm
Cc1ccc2nc3ccc(N4CCN(C)CC4)nn3c(=O)c2c1	-	-	-	-	8.2	116	34
COCC(=O)N1[C@@H](CO)[C@@H](c2ccccc2)C12CN(C(=O)NC1CCCC1)C2	-	0	0	-	-	-	-
Cc1ccc(/C=N/NC(=O)C2(C)CC2(Br)Br)cc1 (centres undefined)	0	0	0	0	0	-	-
COc1ccc([C@@H]2[C@@H]3C(=O)N(C(C)(C)C)C(=O)[C@@H]3[C@]3(CC(C)C)C(=O)N(c4cccc(F)c4)C(=O)N23)cc1	99.0	0	0	0	15.1	46.0	16.0
CC[C@@]12C(=O)N(c3cccc(F)c3)C(=O)N1[C@H](c1ccc(Br)cc1)[C@@H]1C(=O)N(C(C)(C)C)C(=O)[C@@H]12	97.9	0	0	0	14.8	25.9	12.9
O=C(Nc1ccc(Br)cn1)c1cccc(-c2cc3ccccc3oc2=O)c1	0	0	-	0	9.4	117.8	32.9
C[C@H](CO)N1C[C@H](C)[C@@H](CN(C)C)Oc2ccc(NC(=O)C3CC3)cc2C1=O	0	-	0	0	-	-	-
CN(C)C(=O)c1cccc(-c2ccc([C@H]3[C@H]4CN(C(=O)C5CC5)CC(=O)N4[C@H]3CO)cc2)c1	-	0	0	0	-	-	-
COCCNC(=O)c1ccc2c(c1)NC(=O)CS2	0	-	-	-	0	-	-
Cc1ccc(S(=O)(=O)N(C)C[C@@H]2Oc3ccc(NS(=O)(=O)c4cccs4)cc3C(=O)N([C@H](C)CO)C[C@@H]2C)cc1	0	0	0	0	-	-	-
C[C@H](CO)N1C[C@H](C)[C@H](CN(C)C(=O)c2ccncc2)OCCCC[C@H](C)Oc2ccc(NS(C)(=O)=O)cc2C1=O	0	0	0	-	-	-	-
COc1ccccc1-c1cn(CC[C@@H]2CC[C@H](NS(=O)(=O)c3ccccc3C)[C@@H](CO)O2)nn1	0	0	0	0	-	-	-
C[C@@]12C(=O)N(CC3CCCO3)CC(=O)N1[C@H]1c3ccccc3OC[C@@H]1[C@@H]2c1ccccc1 (some centres undefined)	0	0	0	0	12	0	14
ClC(/C=N/n1cnnc1)=C/c1ccccc1	0	0	-	0	7.8	58.6	30.3
CC1(C(=O)OCc2cc(=O)n3cc(Br)ccc3n2)CC1(Cl)Cl (centres undefined)	0	0	0	0	8.9	98.8	40.1
CCCCOc1ccc(C(=O)NCC2(c3ccc(OC)cc3)CCOCC2)cc1	-	-	-	-	16.2	0	0
C[C@@H]1CN([C@@H](C)CO)S(=O)(=O)c2ccc(-c3cccnc3)cc2O[C@H]1CN(C)Cc1cncnc1	0	0	0	-	-	-	-
CO[C@H]1CN(C)C(=O)c2cc(NC(=O)Cc3ccccc3)ccc2OC[C@@H](C)N(CC2CC2)C[C@@H]1C	0	0	0	0	-	-	-
C[C@@H]1CN([C@@H](C)CO)C(=O)c2cc(NC(=O)Nc3cccc4ccccc34)ccc2O[C@@H](C)CCCCO[C@@H]1CN(C)Cc1ccccc1	0	0	0	0	-	-	-
COc1cc2c(cc1OC)C1=C(C#N)CC/C(=N\S(=O)(=O)c3cccc(Cl)c3)N1CC2	0	-	-	-	8.2	27.2	13.9
COc1ccc(-c2nc3ccccc3n2Cc2ccc(C)cc2)cc1	-	-	-	-	0	-	-
Clc1nc2sccn2c1/C=N/n1cnc2ccccc21	-	0	0	-	9.1	82.1	32.1
COc1ccc(CN(C)C[C@H]2Oc3c(NS(=O)(=O)c4ccccc4)cccc3C(=O)N([C@@H](C)CO)C[C@@H]2C)cc1	0	0	0	-	-	-	-
COCc1cc(C)nc2sc(C(=O)Nc3cccc(OC)c3)c(N)c12	0	0	0	0	7.7	115	38
O=C(Nc1cnn(C23CC4CC(CC(C4)C2)C3)c1)c1cnn2cccnc12	-	0	0	-	10.2	107.2	42.2
SMILES	Env fusion inh	EWS-Fli block	CFTR F508del cor	PAX8 reporter	FXN GAA850 act	GAA30 counter	GAA850 confirm
C[C@@H]1CN([C@H](C)CO)C(=O)c2cc(NS(=O)(=O)c3ccc(Cl)cc3)ccc2O[C@@H](C)CCCCO[C@H]1CN(C)S(=O)(=O)c1ccccc1	-	-	0	0	-	-	-
C[C@@H]1CN([C@@H](C)CO)C(=O)c2cccc(NC(=O)CCCCCC(=O)Nc3ccccc3N)c2O[C@H]1CN(C)Cc1ccc(Cl)c(Cl)c1	-	0	0	0	-	-	-
CCCNC(=O)N1CC2(CN(Cc3nccs3)C2)c2c([nH]c3cc(OC)ccc23)[C@@H]1CO	-	0	0	-	-	-	-
CC(=O)c1ccc2c3c(cccc13)C(=O)N(CCc1ccccc1)C2=O	0	0	0	0	7.8	112.3	45.4
Cc1nc2cc3ccccc3cc2n1C	-	-	-	0	0	-	-
Clc1ccc(C=Cc2ccccn2)c(Cl)c1	0	0	0	0	7.7	119.7	37.0
C=C(C)[C@@H]1C2=CC(C(=O)OC)=C(C[C@H](C(=C)C)[C@H]3O[C@H]3C3=C[C@H]1OC3=O)O2	-	56.9	0	-	14.5	0	0
N#CC(=C1CCCC1)c1nc(-c2ccccc2)cs1	-	-	-	-	9.5	111.0	39.1
Cn1c(-c2ccccc2F)cc2onc(-c3ccccc3)c2c1=O	0	0	0	0	0	-	-
C[C@H](CO)N1C[C@H](C)[C@H](CN(C)C(=O)N[C@H](C)c2ccccc2)OCc2ccccc2-c2c(n(C)c3ccccc23)C1=O	74.6	0	0	0	14.4	0	0
COc1cccc2nc3c(C(=O)NCCN(C)C)cccc3cc12	0	0	0	0	0	-	-
Cc1cc2nc(-c3ccc(NC(=O)C(C)C)cc3)oc2cc1C	-	-	-	-	8.5	101.8	37.2
CN(C)C(CNC(=O)CSc1nc2sc3c(c2c(=O)n1C)CCCC3)c1ccccc1 (centres undefined)	-	0	0	0	7.9	0	7.6
CC1CC(=O)NN=C1c1ccc(N(C)C)c([N+](=O)[O-])c1 (centres undefined)	73	-	-	-	7.8	26	22
Oc1cc(NCc2cccnc2)ccc1-c1nc2ccccc2o1	0	-	-	0	11.4	80.9	44.2
CC(C)(C)c1cc(C(=O)N/N=C/c2ccco2)n[nH]1	-	-	-	-	8.3	72.7	28.6
COc1ccccc1-c1cn(CC[C@@H]2CC[C@H](NC(=O)CCN3CCCCC3)[C@@H](CO)O2)nn1	0	0	0	0	-	-	-
COCCn1c(SCC(=O)NCC(c2ccccc2)N(C)C)nc2sc3c(c2c1=O)CCC3 (centres undefined)	-	0	0	0	0	-	-
C[C@@H]1CN([C@@H](C)CO)S(=O)(=O)c2ccc(C3=CCCC3)cc2O[C@H]1CN(C)Cc1ccccc1F	0	0	0	-	-	-	-
Cc1ccc(O)c(NC(=O)CCC2CCCCC2)c1	-	-	-	-	8.3	91	35
CC1=CC(=C2C(=O)c3ccccc3C2=O)C=C(C)N1C	-	-	-	-	8.2	111.2	33.9
c1ccc(Cn2cnc3ccccc32)cc1	-	-	-	-	11	120	44
C[C@@H]1CN([C@H](C)CO)C(=O)c2cc(NS(=O)(=O)c3cn(C)cn3)ccc2O[C@@H](C)CCCCO[C@@H]1CN(C)Cc1ccc(C(=O)O)cc1	0	0	0	0	-	-	-
CCCCCn1c(CN2CCN(c3cccc(Cl)c3)CC2)nc2c1c(=O)[nH]c(=O)n2C	0	-	-	-	8.5	0	0
CCOc1ccc(C(=O)Nc2ccc(NC(=O)c3ccco3)c(Cl)c2)cc1Br	-	0	0	-	12	0	8.4
